DAGLB inhibitor: blocks human DAGLB lipase activity. Q8NCG7. HEK293T DAGLB membrane lysate, EnzChek fluorogenic substrate. inhibition, % at 5.17 µM. actives 0.059% (n = 340,000); in the data active means inhibition above about 34%;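 further: 0% = enzyme with vehicle and 100% = wells lacking enzyme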
PAFAH1B3 inh: blocks human PAF acetylhydrolase 1B catalytic subunit 3; Q15102; recombinant PAFAH1B3, FP-rhodamine probe, fluorescence polarization; actives 0.28% (n = 340,000); AID 492972; inhibition, % at 3.39 µM;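 active means inhibition above the screen-wide average of all tested compounds plus 3 SD, cut at about 25% in these data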;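 further: 0% = enzyme with DMSO only and 100% = wells lacking PAFAH1B3 protein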
Target sequence (Q15102 whole entry, looked up): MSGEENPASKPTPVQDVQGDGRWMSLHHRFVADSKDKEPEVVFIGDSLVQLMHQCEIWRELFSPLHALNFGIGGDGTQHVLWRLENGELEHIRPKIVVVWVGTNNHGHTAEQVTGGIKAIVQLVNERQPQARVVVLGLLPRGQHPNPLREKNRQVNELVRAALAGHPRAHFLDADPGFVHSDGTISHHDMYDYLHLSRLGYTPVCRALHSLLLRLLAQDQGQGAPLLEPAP
pPAFAH inh: inhibitors of human plasma PAF acetylhydrolase (pPAFAH). AID 463082. recombinant pPAFAH, FP-rhodamine probe fluorescence polarization. actives 1.5% (n = 330,000). inhibition, % at 3.39 µM. Q13093;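 active means inhibition above the mean inhibition across the screen plus 3 SD, cut at about 25% in these data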;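 further: inhibitors block binding of the rhodamine activity-based probe so polarization drops; 0% = enzyme with DMSO and 100% = wells lacking pPAFAH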
PAFAH1B2 FP inh: PAFAH1B2 (human) inhibition; recombinant PAFAH1B2, FP-rhodamine activity probe, fluorescence polarization; actives 1.2% (n = 340,000); inhibition, % at 3.39 µM; AID 492953;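 active means inhibition above the mean of all tested compounds plus 3 SD, cut at about 24% in these data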;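 further: 0% = enzyme with DMSO and 100% = wells lacking PAFAH1B2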
Target sequence (P68402 whole entry, looked up): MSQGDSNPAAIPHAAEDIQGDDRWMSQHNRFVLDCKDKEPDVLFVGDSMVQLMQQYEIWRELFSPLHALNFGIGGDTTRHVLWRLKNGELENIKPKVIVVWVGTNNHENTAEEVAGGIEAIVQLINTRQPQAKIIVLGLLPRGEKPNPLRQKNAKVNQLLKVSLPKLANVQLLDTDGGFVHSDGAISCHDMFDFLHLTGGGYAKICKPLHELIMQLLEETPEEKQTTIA
PAFAH2 FP inh: PAFAH2 (human) inhibition; Q99487; recombinant PAFAH2, FP-rhodamine activity probe, fluorescence polarization; inhibition, % at 3.39 µM; actives 0.99% (n = 340,000); AID 492956;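 active means inhibition above the mean over all tested compounds plus 3 SD, cut at about 30% in these data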;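 further: inhibitors block probe labeling of enzyme so polarization drops; 0% = enzyme with DMSO and 100% = wells lacking PAFAH2 protein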
HTRA1 inhibitor: HTRA1 (human) protease inhibition; Q92743; AID 504803; recombinant HTRA1, FP-rhodamine activity-based probe, fluorescence polarization; inhibition, % at 5.96 µM; actives 0.5% (n = 340,000); in the data active means inhibition above about 36%;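 further: 0% = enzyme with DMSO and 100% = wells lacking enzyme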
Starred values were filed as active, the others as inactive; nt = no result given. Only some compounds are listed: those with a hit (about 2.8% of all), similar ones and a draw of the others.

SMILES | DAGLB inhibitor | PAFAH1B3 inh | pPAFAH inh | PAFAH1B2 FP inh | PAFAH2 FP inh | HTRA1 inhibitor
C/C(=N\O)C(C)Oc1ccc(Cl)cc1 (stereo not drawn) | -2 | 5 | 0 | 13 | 1 | 3
COc1cc2c(cc1OC)C(Cc1ccc(O)c(Oc3ccc(C[C@H]4c5cc(OC)c(OC)cc5CCN4C)cc3)c1)N(C)CC2 (stereo partly drawn) | nt | nt | 0 | nt | nt | nt
CCOc1ccc(N=C/C=C/c2ccccc2)c(O)c1 | 6 | 2 | 32* | 0 | 0 | 35
Cc1c(C(=O)O)cccc1-c1ccc(/C=N/Nc2ccc(Br)cc2)o1 | 9 | 6 | 26* | 3 | 20 | 11
O=C(C[C@H]1C/C=C\CC[C@H](Cc2ccc(F)cc2)C(=O)OC[C@H]2CCCN2C1=O)N[C@H](CO)Cc1ccccc1 | 0 | 6 | 9 | 7 | 8 | -1
O=C(OCC(=O)C12CC3CC(CC(C3)C1)C2)c1ccccn1 | 0 | 4 | -4 | 25* | 0 | -4
CN(C(=O)COC(=O)c1nn(C)c(=O)c2ccccc12)c1c(N)n(Cc2ccccc2)c(=O)[nH]c1=O | 3 | 4 | 0 | 2 | -5 | 0
CCn1nnnc1-c1ccc(OC)c(S(=O)(=O)Nc2ccccc2OC)c1 | -1 | nt | nt | nt | nt | 2
Cc1ccc(CNn2cnnc2SCc2ccc(F)cc2)cc1 | -2 | 8 | 4 | 28* | 4 | -2
Cc1cc(C(=O)O)ccc1-n1c(C)ccc1C | nt | nt | 50* | nt | nt | nt
CCNC(=S)N1CCN(C(=O)C(Cc2ccccc2)NC(C)=O)CC1 (stereo not drawn) | 0 | 7 | -3 | 4 | 0 | 1
CCC1NC(=O)c2cc3ccccc3cc2-n2c1nc1ccc(OC)cc1c2=O (stereo not drawn) | 1 | nt | nt | nt | nt | -13
C=CCNC(=O)CSCc1ccc(Br)cc1 | -2 | 2 | 1 | 27* | 2 | 2
O=C1CCCN1c1ccc(S(=O)(=O)Oc2ccc(Cl)cc2)cc1[N+](=O)[O-] | 1 | -4 | -1 | 69* | 2 | -4
CCN(CC)S(=O)(=O)c1cccc(C(=O)N/N=C/c2ccc(O)c(O)c2O)c1 | 6 | 17 | 30* | 14 | 8 | 34
COc1ccc(NC(=O)c2c3c(nc4ccccc24)CCC3)cc1S(=O)(=O)N1CCOCC1 | 3 | 6 | 26* | 1 | 0 | 7
Cn1nnnc1SCC(=O)Nc1cccc(S(=O)(=O)N2CCCC2)c1 | 2 | 5 | -2 | 6 | 0 | 6
CC(=O)N1C(c2ccccc2)CC(=O)OC1c1ccc2c(c1)OCO2 (stereo not drawn) | -1 | -1 | -4 | -4 | 1 | 3
Cc1ccc(NC(=O)CCNC(=O)c2ccc([N+](=O)[O-])cc2)cc1C | -1 | 7 | nt | 3 | 7 | -3
COC(CN(C)C(=O)C1CCC(CNS(=O)(=O)c2ccc(C)cc2)CC1)OC (stereo not drawn) | 2 | -1 | 25* | 6 | -1 | 1
O=C(NCc1n[nH]c(=S)n1-c1ccc(Br)cc1)c1ccc(S(=O)(=O)N2CCCCC2)cc1 | 0 | -9 | 4 | 30* | 3 | 3
O=C(/C=C/c1ccc(Cl)c(C(F)(F)F)c1)N1CCN(c2ccccn2)CC1 | -3 | 3 | 29* | 2 | 40* | -6
O=C(CN1CCN(C(=O)CNC(=O)c2ccc(N3CCCC3=O)cc2)CC1)Nc1cccc(F)c1 | -5 | nt | nt | nt | nt | 6
COC(=O)c1ccccc1NC(=O)COC(=O)/C=C/c1ccco1 | -9 | -3 | 5 | 0 | 7 | -2
Cc1ccc(S(=O)(=O)N/N=C/c2cccn2-c2ccc(Cl)cc2)cc1 | -2 | 3 | 5 | 54* | 0 | -8
SMILES | DAGLB inhibitor | PAFAH1B3 inh | pPAFAH inh | PAFAH1B2 FP inh | PAFAH2 FP inh | HTRA1 inhibitor
CNc1nc(-c2ccc([N+](=O)[O-])cc2)cs1 | 1 | -3 | 0 | -3 | 1 | -5
COC(=O)c1cc(CNC(=O)CCCSc2ccccc2)ccc1OC | 1 | 7 | nt | 5 | -4 | -1
COc1ccccc1-c1c(C)nn2c(N3CCN(Cc4ccccc4)CC3)cc(C)nc12 | -3 | 1 | 28* | 4 | 3 | -2
CCCCCCc1c(O)c2ccccc2[nH]c1=O | -1 | 7 | 3 | 4 | 7 | 9
COc1ccc(C2(C(=O)Nc3ccc(C)c(C)c3)CCOCC2)cc1 | -2 | 2 | -2 | -2 | -9 | -11
O=C(COC(=O)/C=C/c1ccccc1Cl)NC1CC1 | -3 | nt | nt | nt | nt | 4
O=C(NCCO)c1ccc(Cl)c(Cl)c1 | 1 | 3 | 0 | -6 | -4 | 12
COc1ccccc1Nc1nc2ccccc2n1C | 3 | 0 | 28* | -1 | 3 | -6
O=C(C[C@H]1C/C=C\CC[C@H](Cc2ccc(F)cc2)C(=O)O[C@@H](c2ccccc2)CNC1=O)N[C@@H](CO)Cc1ccccc1 | -3 | 6 | 4 | 25* | 8 | -16
CC(=O)N1CCC(C(=O)Nc2ccc(S(=O)(=O)N3CCC(C)CC3)cc2)CC1 | 3 | -2 | -1 | 29* | 8 | -1
CC(C)Cc1csc(NC(=O)c2ccc(Cl)cc2)c1C(=O)O | 15 | 5 | 11 | 5 | 42* | -3
O=C(O)c1cc(NC(=S)NC(=O)C(c2ccccc2)c2ccccc2)ccc1Cl | 4 | 3 | -3 | 32* | 4 | -11
Nc1ccc2nc(-c3ccccc3)c(-c3ccccc3)nc2c1 | -6 | 9 | 27* | 14 | 9 | 31
O=C(Nc1ccc(Cl)cc1)Nc1ccccc1NS(=O)(=O)c1cccs1 | 0 | 10 | 17 | 26* | 1 | -10
CCN1CCN(C(=O)c2ccc(CSc3ccc(C)cc3)cc2)CC1 | -6 | 6 | 4 | 40* | 12 | 8
O=S(=O)(Oc1ccccc1N1CCCCC1)c1ccccc1 | -6 | 5 | -6 | 31* | 7 | -30
CC(=O)N1CCSc2ccc(S(=O)(=O)Nc3ccc(C)cc3)cc21 | 1 | 2 | 25* | 8 | 12 | -7
CSc1cccc(NC(=O)CCS(=O)(=O)c2cccc3nonc23)c1 | -1 | 5 | 4 | 6 | 0 | 5
CC(Oc1ccc2c3c(c(=O)oc2c1)CCCC3)C(=O)NCC1CCC(C(=O)O)CC1 (stereo not drawn) | -1 | 2 | 5 | 6 | -3 | 1
Cc1cccc(NC(=O)C2CCN(S(=O)(=O)c3ccc(Cl)cc3)CC2)n1 | 1 | 2 | 4 | 29* | 3 | 1
Cc1[nH]c2ccccc2c1/C=N/NC(=O)c1cc(-c2ccccc2)n[nH]1 | nt | nt | 25* | nt | nt | nt
Cc1cc(NC(=O)CCC(=O)N(CC(=O)NCC2CCCO2)c2ccc(C)c(C)c2)no1 (stereo not drawn) | 0 | 1 | 4 | -2 | -8 | 10
CCOC(=O)N1CCN(S(=O)(=O)c2ccc(C(=O)Nc3nnc(CC)o3)cc2)CC1 | 1 | 16 | -7 | 5 | 9 | 3
O=C(c1ccc(Oc2ccccc2)cc1)c1nc2c(n1O)CCCC2 | -19 | 0 | 31* | 6 | 3 | 2
O=C(c1cncc(Br)c1)N1CCN(S(=O)(=O)c2ccc(Cl)cc2)CC1 | 3 | 12 | 3 | 25* | 7 | 0
COc1ccc(S(=O)(=O)N2CCN(C(=O)c3ccco3)CC2)cc1C(C)(C)C | -1 | 6 | 2 | 6 | -7 | -2

Screening results as filed in PubChem BioAssay.
